Several values for one entry are separate records, joined by “and”; a condition that tells them apart may be missing. Equal values may be shown once. In all, about 330,000 compounds went through this assay and about 1,900 (0.58%) were called active. Inconclusive results (about 4%) are left out. The list is a sample of the results. Measured potencies and affinities stand elsewhere. A number with no mark means an inactive call. Rule as the data show it: inconclusive = inhibition above about 70% without an active follow-up result; inactive = below that.
assay: M. tuberculosis growth inhibition, HTS (AID 449762);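 also: bacterial growth assessed after seven days of incubation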; settings: M. tuberculosis H37Rv growth inhibition, 7H9 media; at 25 µM; stronger effect = higher value

Compound | inhibition
Cc1ccc(C)c(S(=O)(=O)N2CCN(C(=O)CCc3c[nH]c4ccccc34)CC2)c1 | -3.94%
CSc1nsc(/C=C/Nc2ccc(F)cc2F)c1C#N | 7.19%
CSc1nsc(/C=C/Nc2ccc(C)cc2)c1C#N | 18.6%
O=c1c2cnn(-c3ccccc3)c2ncn1Cc1cccc(Cl)c1 | 0.84%
NNC(=O)COc1cccc(Oc2ccccc2)c1 | 7.98%
O=C(COc1ccccc1)Nc1ncccn1 | -7.9%
Cc1ccc2c(c1)C1(OCCCO1)C(=O)N2CC#N | -7.17%
Cc1nc(CSc2ccc(Cl)cc2)cc(N2CCOCC2)n1 | 0.76%
O=S(=O)(Cc1cc(N2CCOCC2)nc(-c2ccccn2)n1)c1ccccc1 | 5.9%
COc1c(C)cc(C(=O)C2CCCN(C(=O)c3cc(C)n(C)n3)C2)cc1C (stereo not drawn) | 5.63%
CCOC(=O)c1c(NC(=O)/C=C\C(=O)O)sc(C)c1-c1ccccc1 | -6.71%
CCOC(=O)c1c(NC(=O)CCN2CCOCC2)sc(C)c1-c1ccccc1 | 3.54%
COc1cc(/C=N/c2oc(C)c(C)c2C#N)cc(Br)c1O | 12%
COCCN(C(=O)COC(=O)CCC(=O)c1ccc(Cl)cc1)c1c(N)n(Cc2ccccc2)c(=O)[nH]c1=O | -11.3%
Cc1cc(NC(=O)CSc2ccc(-c3ccccc3)nn2)no1 | -8.31%
Cc1csc(NC(=O)CSc2ccc(-c3ccccc3)nn2)n1 | 1.71%
COCCNC(=O)c1noc2c1CCc1cc(OC)ccc1-2 | 3.34%
O=C(Nc1ccc(C(F)(F)F)cc1)c1ccc(NC(=O)C2CCCO2)cc1 (stereo not drawn) | -5.77%
Cc1cccc2sc(NNC(=O)C3=COCCO3)nc12 | 2.71%
CCOC(=O)N1CCN(C(=O)c2cccc(S(=O)(=O)Nc3ccc(Br)cc3)c2)CC1 | 8.88%
CC(NCC(O)COc1ccc2ccccc2c1)c1ccccc1 (stereo not drawn) | 9.15%
COC(=O)C(C)n1nc(C)n(-c2ccc(C)cc2)c1=O (stereo not drawn) | -0.27%
CCOC(=O)c1nn(-c2ccc(C)cc2)c(=O)cc1OCC(=O)Nc1ccc(OC)cc1 | 8.61%
Cc1cc(NC(=O)c2cncc(Br)c2)ccc1NC(=O)c1cc2ccccc2o1 | 6.1%

Compound | inhibition
CCC(=O)Nc1ccc(NC(=O)c2ccc3ccccc3c2)cc1 | -4.7%
O=S1(=O)CCOC[C@H](c2ccccc2)N1Cc1ccccc1F | 1.26%
CNC(C)C#Cc1ccc2c(=O)c3cc(C)c(C)cc3oc2c1 (stereo not drawn) | 1.51%
CNC(C)C#Cc1ccc2c(=O)c3ccccc3oc2c1 (stereo not drawn) | 30%
CC(C)(C)OC(=O)C[C@@H]1C/C=C\C[C@@H](CC(=O)N(CCO)Cc2ccccc2)C(=O)NC[C@@H](c2ccccc2)OC1=O | 4.78%
CCCCN(C(=O)CC1CCCC1)c1c(N)n(CCCC)c(=O)[nH]c1=O | -14.4%
O=C(NCC1CCCO1)C1c2ccccc2Oc2ccccc21 (stereo not drawn) | -7.07%
Cc1ccc(N(CC(=O)N2CCc3ccccc3C2)S(C)(=O)=O)cc1 | -1.47%
COc1cc(Cl)nn(-c2ccccc2)c1=O | -13.2%
COc1c(Cl)cnn(-c2ccccc2)c1=O | 6.51%
Cn1c(=O)cc(OCC(=O)NCCCN2CCN(c3cccc(Cl)c3)CC2)c2ccccc21 | 1.78%
C=CCNc1nc(C(=O)OCC(=O)c2ccc(F)cc2)cs1 | -9.37%
CCN(C(=O)Cc1c(C(=O)O)n(C)c2ccccc12)c1cc(OC)ccc1OC | -7.09%
C/C=C(\C)C(=O)Nc1cccc(C2=NOC3(C2)C[C@@H](C(N)=O)N(C(=O)c2cc([N+](=O)[O-])cc([N+](=O)[O-])c2C)C3)c1 (stereo partly drawn) | -8.05%
C/C=C(/C)C(=O)Nc1cccc(C2=NOC3(C2)C[C@H](C(N)=O)N(C(=O)c2ccccc2)C3)c1 (stereo partly drawn) | -2.03%
COc1ccc(N2CC(C(=O)N3CCN(Cc4ccc5c(c4)OCO5)CC3)CC2=O)cc1 (stereo not drawn) | -6.83%
COc1ccc(/C=C2\CCCC3C2=NN(C(=O)CSc2ncn[nH]2)C3c2ccc(OC)cc2)cc1 (stereo not drawn) | 8.82%
O=c1cc(CNc2cc(C(F)(F)F)cc(C(F)(F)F)c2)nc2sccn12 | 3.54%
COC(=O)CN(c1ccc2c(c1)OCCO2)S(=O)(=O)c1ccccc1 | -5.06%
CC(=O)c1c(C)n(Cc2ccccc2)c2ccc(O)cc12 | -1.54%
COc1ccc2c(c1)c(C(C)=O)c(C)n2CCc1ccccc1 | -7.55%
Cn1cc(CNC(=O)c2cc(COc3ccc4c(c3)CCCC4)on2)cn1 | 7.16%
CN(C)c1oc(/C=C/c2ccccc2)nc1C#N | 2.83%
Cc1ccc(C(=O)NC(C)C2CCCO2)o1 (stereo not drawn) | -14.8%

Compound | inhibition
Cc1ccc(S(=O)(=O)N2CCCCC2C(=O)N2CCN(C)CC2)cc1 (stereo not drawn) | -3.69%
CN(C)c1cccc(/C=C(\C#N)c2ccccc2)c1 | 11.4%
CC1=CC(=O)c2ccccc2C1=O | -6.06% and 0.39%
CC(C)(C=O)C1=CC(=O)c2ccccc2C1=O | -5.62%
COc1ccccc1-n1c(CNC(=O)c2ccco2)nnc1SCC(=O)Nc1cc(C)ccc1C | -9.93%
CCCCCCNc1nc(-c2ccc(OC)cc2)c(CCC(=O)O)s1 | 31%
Fc1ccc2[nH]c3c(NCCN4CCOCC4)ncnc3c2c1 | 1.25%
COc1ccc(CCNc2ncnc3c2[nH]c2cc(OC)c(OC)cc23)cc1OC | -4.75%
COc1ccc(CNc2ncnc3c2[nH]c2ccccc23)cc1 | 59.2%
Cc1ccc2[nH]c3c(NCc4ccccc4)ncnc3c2c1 | 67.8%
C=CCn1c(SCC(=O)c2c(N)n(CCC)c(=O)n(C)c2=O)nc2sc(CC)cc2c1=O | 0.69%
CSc1ccc(/C=C/C(=O)OCC(=O)c2ccc[nH]2)cc1 | 5.61%
O=C(O)CC(C(=O)NCc1ccccc1)C1CCCO1 (stereo not drawn) | -7.82%
COc1cc(NC(=O)c2ccnnc2)cc(C(=O)Nc2cccc(C(F)(F)F)c2)c1 | 42.8%
COc1cc(NC(=O)c2cnc(N)o2)cc(C(=O)Nc2cccc(C(F)(F)F)c2)c1 | 2.04%
Cc1ccc(C)c(N2CCN(S(=O)(=O)c3c(C)[nH]c(C)c3C(=O)N3CCCCC3)CC2)c1 | -4.36%
Cc1cc(C(=O)COc2ccccc2C(N)=O)c(C)n1CC1CCCO1 (stereo not drawn) | -7.82%
Cc1cc(C(=O)COc2ccccc2C(N)=O)c(C)n1C | -2.03%
O=C(O)/C=C\C(=O)Nc1ccccc1N1CCN(c2ccccc2)CC1 | -0.24%
O=C(CSc1nnc2c(n1)[nH]c1ccccc12)Nc1ccc2c(c1)OCO2 | 0.35%
COc1cc(CC(=O)N/N=C/c2ccc([N+](=O)[O-])cc2)c([N+](=O)[O-])cc1OC | 2.69%
CCSc1nnc(NC(=O)CCCOc2ccc(C)cc2)s1 | 1.29%
CCC(C)NC(=S)Nc1ccc(F)cc1 (stereo not drawn) | -4.81%
CCC(C)NS(=O)(=O)c1ccc(NS(C)(=O)=O)cc1 (stereo not drawn) | 4.07%

Compound | inhibition
O=C(Cc1cccs1)NCc1cccc(CNC(=O)Cc2cccs2)c1 | 1.18%
COc1ccc(C2NCc3ccccc3-n3cccc32)cc1 (stereo not drawn) | -8.78%
N#Cc1ccc(C(=O)NCCCSc2ccccc2)cc1 | -3.48%
CCC(C)N1CC(=O)N2C(c3ccc(OC)cc3OC)c3[nH]c4ccccc4c3C[C@H]2C1=O (stereo partly drawn) | 6.67%
CCOc1ccc(OCCC(=O)OCC(=O)NC2CCCC2)cc1 | 4.34%
CCCn1c(C(C)Nc2nc(-c3ccc(C)cc3)cs2)nc2cc(Cl)c(N3CCCCC3)cc21 (stereo not drawn) | 44.2%
COc1ccc(-c2csc(NC(C)c3nc4cc(Cl)c(Cl)cc4n3CCCO)n2)cc1 (stereo not drawn) | 35.7%
COc1ccc(-c2cc(C3CCN(Cc4ccc([N+](=O)[O-])cc4)CC3)[nH]n2)cc1 | 39.6%
COc1ccc(OC)c(-c2cc(C3CCN(C(=O)OC(C)(C)C)CC3)[nH]n2)c1 | -1.26%
Cc1ccc(CN2CCC(c3cc(-c4cccs4)n[nH]3)CC2)cc1 | 42.8%
CC(C)(C)OC(=O)N1CCC(c2cc(-c3cccs3)n[nH]2)CC1 | 10.2%
CCOC(=O)CN1CCC(c2cc(-c3ccc(Cl)cc3)n[nH]2)CC1 | 0.17%
COc1ccc(-c2cc(C3CCN(CC(O)C(F)(F)F)CC3)[nH]n2)cc1 (stereo not drawn) | 7.78%
CCCCCOc1ccc(CSc2ncn[nH]2)cc1 | 29.4%
COc1cccc(CN2C(=O)C(C)Oc3ccccc32)c1 (stereo not drawn) | -3.69%
O=C(CSc1nncc2ccccc12)N1CCOCC1 | -0.48%
O=C1COc2ccc(S(=O)(=O)CCC(=O)N3CCN(c4ccccc4)CC3)cc2N1 | -9.62%
O=C(NCCN1CCOCC1)c1ccc(Cl)nc1Cl | -1.1%
CN(CCOc1ccccc1)Cc1nc2cc(Cl)ccc2c(=O)[nH]1 | 58.8%
CC(c1nc2ccccc2c(=O)[nH]1)N(C)c1ccc2ccccc2c1 (stereo not drawn) | -13.1%
CCC(Sc1nc(C)cc(=O)[nH]1)C(=O)Nc1ccc(Cl)cn1 (stereo not drawn) | -1.49%

From PubChem BioAssay AID449762 (Southern Research Specialized Biocontainment Screening …, 2010)
